Results reported in PubChem BioAssay AID686978 (National Center for Advancing Translational Sciences (NCATS), 2013).
Among all 420,000 compounds or so, about 64,000 (15%) were called active. Not shown: some 27% with an inconclusive outcome. The call rests on the fitted dose curve; in most records, active means well fitted inhibition curve with a large enough effect; inconclusive means small, poorly fitted or top-dose-only effect; inactive means flat fitted curve, though single readings scatter. These entries were drawn from the full list. Entries that show only a call come without a potency.

Assay: qHTS for Inhibitors of human tyrosyl-DNA phosphodiesterase 1 (TDP1): qHTS in cells in absence of CPT; further: nearly all actives have a fitted effect of over 55% in size
Details: DT40 Tdp1-/- hTDP1 cells, no CPT, ATP luminescence, 48 h; activity change, negative = growth inhibition: at 46.2 µM (top of the series)
How it was run: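 Readout: luminescence from CellTiter-Glo after 30 min in the dark at RT. Cells: DT40 Tdp1-/- with stable hTDP1, 400/well. Exposure: compounds alone, ≥48 hr, 37 °C.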
Potency means the concentration at half of the fitted maximal effect.

| SMILES | Potency |
| --- | --- |
| CCOc1ccc(CN2CCN(Cc3ccc4cc(F)ccc4n3)CC2CCO)cc1 (configuration not stated) | 25.9 µM (active) |
| CCOC(=O)N1CCN(CCC(=O)Nc2ccccc2)CC1 | inactive |
| COc1ccc(-c2csc(NC3OC(=O)c4ccccc43)n2)cc1 (configuration not stated) | 6.51 µM (active) |
| CS(=O)(=O)c1ccc2nc(NC(=O)CN3CCCCCC3)sc2c1 | inactive |
| COc1ccc(CN2CCN(Cc3cn(C)nc3-c3ccccc3)CC2CCO)c(C)c1C (configuration not stated) | 18.4 µM (active) |
| c1ccc(-n2nnnc2N2CCOCC2)cc1 | inactive |
| CC(=O)Nc1ccc(-c2csc(NC(=O)Nc3ccccc3)n2)cc1 | 1.16 µM (active) |
| O=C(Nc1cc(C(F)(F)F)ccc1Cl)c1cc2nc(-c3ccc4c(c3)OCO4)cc(C(F)(F)F)n2n1 | inactive |
| CCC1NC(=O)c2cccnc2-n2c1nc1ccc(C)cc1c2=O (configuration not stated) | inactive |
| CC(NC(=O)CCCC1CCCCC1)c1ccc(S(N)(=O)=O)cc1 (configuration not stated) | inactive |
| O=S(O)CNc1ccc(S(=O)(=O)c2ccc(NCS(=O)O)cc2)cc1 | inactive |
| C=CCN(CC=C)CCOc1ccccc1[N+](=O)[O-] | inactive |
| CCCCNC(=O)c1ccc(-n2c(=S)[nH]c3ccccc3c2=O)cc1 | inactive |
| O=C(NCc1cccnc1)c1nc(-c2cccs2)no1 | inactive |
| CC(C)CC(=O)N=C1SC2CS(=O)(=O)CC2N1CCc1ccccc1 (configuration not stated) | inactive |
| Cc1cccc(CN2CCN(Cc3cnn(-c4ccccc4F)c3)CC2CCO)n1 (configuration not stated) | inactive |
| CCc1nc2c(OCCC3CCCCC3)cccn2c1N(C)C(=O)c1ccco1 | 16.4 µM (active) |
| CCSc1nnc(-c2cc3c(s2)-c2ccccc2CC3)o1 | inactive |
| CCC(C)C(NC(=O)C1CCC(=O)N1C(=O)OCc1ccccc1)C(=O)NC(C(=O)N1CCCC1C(N)=O)C(C)CC (configuration not stated) | inactive |
| N#Cc1c(NC(=O)c2ccc(N3CCOCC3)c([N+](=O)[O-])c2)sc2c1CCCC2 | 6.51 µM (active) |
| Cc1ccc(S(=O)(=O)n2nc(C)c(S(=O)(=O)N3CCCCCC3)c2C)cc1 | inactive |
| CCOC(=O)[C@]12CCCC=C1N(Cc1ccc(Cl)cc1Cl)C(=O)[C@H](CC(=O)N1CCCCC1)C2 | 23.1 µM (active) |
| Nc1c(N(CCCO)C(=O)C2CCCC2)c(=O)[nH]c(=O)n1Cc1ccccc1 | inactive |
| Cc1cc([N+](=O)[O-])c(-c2ccc(/C=N/n3cnnc3)o2)cc1Cl | inactive |
| Cc1ccc(CCNC(=O)c2nnc(Cc3cccc(F)c3)o2)cc1 | inactive |
| COc1ccc(-c2nc3n(c(=O)c2C#N)CCS3)c(OC)c1 | inactive |

| SMILES | Potency |
| --- | --- |
| CC(C)Oc1ccc(NC(=O)c2cc3ccccc3o2)cc1 | inactive |
| COc1cc(C2C(C(=O)c3cccs3)=C(O)C(=O)N2CCN2CCOCC2)ccc1OCCC(C)C (configuration not stated) | inactive |
| Cc1ccccc1CSCCNC(=O)C1CCN(S(=O)(=O)Cc2ccccc2)CC1 | inactive |
| Cc1ccc(/C=N/NC(=O)COc2ccccc2-c2ccccc2)cc1 | 0.184 µM (active) |
| CSc1ncccc1C(=O)NC1CCCCCC1 | inactive |
| CC1(C)S[C@@H]2[C@H](NC(=O)COc3ccccc3)C(=O)N2C1C(=O)OCc1ccccc1 (some centres not stated) | inactive |
| CNC(=O)NC(=O)C(OC(=O)c1cccc(S(=O)(=O)N2CCCCC2)c1)c1ccccc1 (configuration not stated) | inactive |
| CCCCn1c(SCC(=O)NCCc2ccc(OC)c(OC)c2)nc2c1c(=O)n(C)c(=O)n2C | inactive |
| CCCS(=O)(=O)C(=C1Nc2ccccc2N1)S(=O)(=O)CCC | inactive |
| Cc1ccc2c(C)c(C(=O)N(C)Cc3ccncn3)oc2c1C | inactive |
| COc1ccc(-n2nc3c(c2NC(=O)Cc2cccc(C)c2)CS(=O)C3)cc1 (configuration not stated) | inactive |
| Cc1cc(C(=O)NNC(=O)CCC2CCCCC2)c(C)o1 | inactive |
| O=C(O)c1n[nH]nc1-c1ccccc1 | inactive |
| NC(=O)C1CCN(C(=O)COc2ccc3c4c(c(=O)oc3c2)CCC4)CC1 | inactive |
| Cc1cccc(N2CCN(S(=O)(=O)c3ccc4[nH]c5c(c4c3)CCCCC5)CC2)c1C | 4.61 µM (active) |
| COc1ccc(C2CC(c3ccc([N+](=O)[O-])cc3)=NN2C(C)=O)cc1 (configuration not stated) | 14.6 µM (active) |
| COC(=O)c1ccccc1NC(=O)Cn1c(=O)n(-c2cccc(C(F)(F)F)c2)c(=O)c2c(C)c(C)sc21 | inactive |
| COc1ccc(-c2cc(=O)oc3cc(OCC(=O)N(C)C4CCS(=O)(=O)C4)ccc23)cc1 (configuration not stated) | inactive |
| CCC(=O)Nc1ccccc1N1CCN(S(C)(=O)=O)CC1 | inactive |
| Cc1ccc(C(=O)NCCc2nnc(SCC(=O)Nc3cccc(C(=O)O)c3)n2C)cc1 | inactive |
| COCc1cc(=O)n2[nH]c(C)c(-c3ccccc3)c2n1 | inactive |
| O=C(NC1CCCC1)C1CCN(C(=O)Nc2cccc(Cl)c2)CC1 | inactive |
| CCCOc1ccc(C(=O)Nc2ccc3oc(-c4cccc(Cl)c4Cl)nc3c2)cc1 | 7.31 µM (active) |
| CCC(C)N(c1ccc(/C=C/c2ccnc3ccccc23)cc1)C(C)CC (configuration not stated) | 4.47 µM (active) |
| CCOc1cccc(SCc2noc(C(=O)NC(C)C)c2C(=O)O)c1 | inactive |
| Cc1ccc(C)c(S(=O)(=O)N2CCN(c3ncnc4sccc34)CC2)c1 | 3.66 µM (active) |

| SMILES | Potency |
| --- | --- |
| CCOC(=O)N1CCN(C(c2ccnc3ccccc23)c2nnnn2-c2c(C)cccc2C)CC1 (configuration not stated) | inactive |
| O=C(NNC(=O)c1ccc(Cl)nc1)c1ccc(Br)cc1 | inactive |
| CN1CCN(c2ccc(S(=O)(=O)N3CCOCC3)cc2NC(=O)CCc2ccccc2)CC1 | inactive |
| CCOC(=O)Cc1ncccc1C(=O)Nc1ccc(OC(F)(F)F)cc1 | 14.6 µM (active) |
| CCOc1c(Cl)cc(/C=N/O)cc1OC | inactive |
| CCOc1ccc(C(C)=O)cc1COC(=O)CN1C(=O)NC2(CCCC2)C1=O | inactive |
| CC1CCCC(NC(=O)COC(=O)c2ccccc2C(=O)N(C)C2CCCCC2)C1C (configuration not stated) | 14.6 µM (active) |
| CCN(CC)CCN(C)C(c1ccnc2ccccc12)c1nnnn1-c1ccc2c(c1)OCCO2 (configuration not stated) | 18.4 µM (active) |
| Cc1[nH]c2ccc(C(=O)N3CCN(C)CC3)cc2c1C | inactive |
| O=C1NC(c2ccccc2)Cc2ccncc21 (configuration not stated) | inactive |
| COc1ccc(S(=O)(=O)NC(=O)C2(C)CCN2C(=O)c2ccccc2CCc2ccccc2)cc1 (configuration not stated) | inactive |
| Cc1onc(-c2c(Cl)cccc2Cl)c1C(=O)c1c[nH]c(C(=O)NC2CC2)c1 | inactive |
| C/C(=N\Nc1ccc(S(N)(=O)=O)cc1[N+](=O)[O-])c1cccs1 | inactive |
| O=C(O)CCC(=O)Nc1ccc(N2CCOCC2)cc1 | inactive |
| Cn1c(C(=O)NCCN2CCc3ccccc3C2)cc2c(=O)[nH]c3ccccc3c21 | 16.4 µM (active) |
| Cc1ccc(/C([O-])=C(/C(=S)NCc2ccco2)[n+]2ccccc2)cc1[N+](=O)[O-] | inactive |
| Fc1ccc(Nc2nnns2)cc1 | inactive |
| COc1cc2c(cc1OC)CN(CC(=O)Nc1ccc(F)cc1)CC2 | inactive |
| Cn1c(-c2ccco2)nc2cc3ccccc3cc21 | 20.6 µM (active) |
| Cn1c(C(=O)NCCCN2CCCCC2)cc2sccc21 | inactive |
| COC(=O)C1=C(C)Nc2ncnn2C1c1ccco1 (configuration not stated) | inactive |
| CC(C)(C)NC(=O)NC(=O)COC(=O)CCC1CCCCC1 | inactive |
| Cc1ccc2c(=O)c(C(=O)c3cccc(Cl)c3)cn(CC(=O)NCc3ccccc3)c2n1 | inactive |
| COC(=O)c1cccc([N+](=O)[O-])c1CS(=O)(=O)c1ccc(C)cc1 | inactive |
| O=C(c1ccco1)N1CCN(C(=O)C2CC(c3ccc(F)cc3)=NO2)CC1 (configuration not stated) | inactive |
| CN(Cc1ccccc1)CC(O)COc1ccc(CNCc2cc3ccccc3s2)cc1 (configuration not stated) | 29.1 µM (active) |

| SMILES | Potency |
| --- | --- |
| Cc1cccc(C)c1OCC(=O)NC(Cc1c[nH]c2ccccc12)C(=O)O (configuration not stated) | inactive |
| CC1(C)C2CC[C@]3(C)C(CC=C4[C@@H]5C[C@@](C)(CO)CC[C@]5(C(=O)O)CC[C@]43C)[C@@]2(C)CC[C@@H]1O (some centres not stated) | inactive |
| Cc1occc1C(=O)Nc1cccc(S(=O)(=O)N2CCOCC2)c1 | inactive |
| c1ccc2cc(C3=NCCN3)ccc2c1 | inactive |
| CCCNC(=O)c1ccc(N2CCC3(CC2)CC(c2cccc(Br)c2)=NO3)c(NC(=O)c2ccco2)c1 | 6.51 µM (active) |
| CCC(c1nnnn1Cc1ccco1)N(CCc1ccccc1)Cc1cc2cccc(C)c2[nH]c1=O (configuration not stated) | 29.1 µM (active) |
| COc1cc(F)ccc1-c1cc(C(=O)NCC2CCCCC2)[nH]n1 | inactive |
| O=C(Oc1cccnc1)c1cc2ccccc2oc1=O | inactive |
| Cc1noc(C)c1C(=O)Nc1ccccn1 | inactive |
| CC1=CC2=NC(=O)/C(=C/c3coc4ccccc4c3=O)C(=N)N2O1 | inactive |
| Cc1ccc(-n2ncc3c(Nc4cccc(C(=O)O)c4)ncnc32)cc1 | inactive |
| CCS(=O)(=O)N(C)[C@@H]1c2cc(C#N)ccc2OC(C)(C)[C@H]1O | inactive |
| COc1ccc2c(c1)CCc1cnc(-n3ncc(C(=O)NCCN4CCOCC4)c3C)nc1-2 | inactive |
| O=C1CC(Sc2ncn[nH]2)C(=O)N1c1ccccc1 (configuration not stated) | 11.6 µM (active) |
| COc1cc(/C=C/C(=O)O)cc(S(=O)(=O)Nc2ccccc2SC)c1OC | inactive |
| Cc1nnsc1C(=O)N/N=C/c1ccccc1Cl | inactive |
| Cn1nnc2cc(C(=O)NCCC3=CCCCC3)ccc21 | inactive |
| CCCCNC(=O)C(=O)c1ccccc1NC(C)=O | inactive |
| O=C(c1c(Cl)cccc1Cl)N1CCN(c2cccc3[nH]ccc23)CC1 | inactive |
| COc1cccc(-c2cccc(NC(=O)C3CCN(C4CCC4)CC3)c2)c1 | inactive |
| Cc1ccccc1NC(=O)C1CCCN(C(=O)NCc2ccccc2)C1 (configuration not stated) | inactive |
| O=C(NCC(=O)N(c1ccccc1)C(C(=O)NCC1CCCO1)c1ccccc1)c1cccs1 (configuration not stated) | inactive |
| Cc1nn(C)c(Oc2ccccc2)c1[N+](=O)[O-] | inactive |
| C=CCN1C(=O)C(Cc2ccc(OCC)cc2)SC1=Nc1ccc(C(=O)O)cc1 (configuration not stated) | inactive |
